Among all 320,000 compounds or so, about 2,100 (0.66%) were called active. Not shown: some 53% with an inconclusive outcome. Calls come from the whole dose curve; as a rule, active = well fitted inhibition curve with a large enough effect in the signal ratio, with a control signal flat (not every such curve was filed as active); inconclusive = small, poorly fitted or top-dose-only effect, or effect the other way, or a change in a side signal; inactive = flat fitted curve, though single readings scatter; the % refers to the signal ratio. The list comes from a sample in which actives are over-represented; it also holds similar structures and randomly drawn compounds.
Experiment: qHTS Assay for Lipid Storage Modulators in Drosophila S3 Cells;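 for cell number change: cells counted by Cell Tracker Red CMTPX staining in the red channel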; for lipid storage change, negative = inhibition: % is set by controls: 0 for no effect and ±100 for the full control effect
Conditions: BODIPY lipid droplet fluorescence, 18-24 h, cells fed with added oleic acid; cell number change: measured here: cell count max response; series mostly up to 46.1 µM
Method in brief: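 Drosophila S3 cells got compounds at several concentrations plus oleic acid (400 uM solution). Laser-scanning cytometry with 488 nm excitation read lipid droplets at 500-530 nm and cells at 575-640 nm. Percent activity was relative to 20 uM Triacsin C.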
Potency is the fitted concentration of half-maximal effect.

Compound | Potency | cell number change [%] | lipid storage change, negative = inhibition
COc1cccc(/C=C2\SC(=S)N(c3cccnc3)C2=O)c1OC | inactive | 12.9 | –
Cc1cccc(N2CCN(S(=O)(=O)c3ccc4c(c3)CCCN4C(=O)C3CCC3)CC2C)c1 (stereo unspecified) | inactive | -10.2 | –
CC1(C)CC(=O)C=C(NCCc2ccc(S(N)(=O)=O)cc2)C1 | 29.1 µM (active) | 7.43 | –
CC1=NN(C(C#N)c2ccc(F)cc2)C(c2ccccc2)C1 (stereo unspecified) | inactive | -11.4 | –
Cc1cnc(-c2nnc(N(C)C(=O)C3CCOC3)s2)cn1 (stereo unspecified) | 23.1 µM (active) | -7.84 | –
NC(=O)C1CCN(C(=O)CSc2nc3ccccc3o2)CC1 | inactive | – | –
COCCNCC1C(Oc2ccc(Cl)cc2)C(=O)N1c1ccccc1C (stereo unspecified) | inactive | 19.6 | –
COc1ccc(N(C(=O)Cc2cccs2)C(C(=O)NC2CCCC2)c2ccncc2)cc1OC (stereo unspecified) | inactive | 16.1 | –
COc1ccc(NC(=O)CC2C(=O)NC3CCCCC3N2C(=O)c2ccc(F)cc2)cc1 (stereo unspecified) | inactive | 6.58 | –
O=C(c1c[nH]c(C(=O)C(Cl)(Cl)Cl)c1)c1ccccc1Br | inactive | 7.04 | –
Cc1ccc(NC(=O)CN2C(=O)CSC2=O)cc1 | inactive | -1.37 | –
Cc1cccc(N2C(=O)CC(N(C(=O)c3ccco3)c3cccc(C)c3)C2=O)c1 (stereo unspecified) | inactive | 1.21 | –
CC(=O)N1CCc2cc(S(=O)(=O)Nc3ccc(C)cc3)ccc21 | inactive | 8.46 | –
O=[N+]([O-])c1ccc(-c2ccc(/C=N/Nc3nc(N4CCCC4)nc(N4CCCC4)n3)o2)cc1 | inactive | -13 | –
CCCOc1ccc(/C=N/Nc2ccc(C(=O)O)cc2)c(OCCC)c1 | inactive | 9.43 | –
O=C(Nc1ccc(N2CCOCC2)cc1)C1CCCN(S(=O)(=O)c2cccc(C(F)(F)F)c2)C1 (stereo unspecified) | inactive | 2.4 | –
CCCCCCCn1c(=N)n(CC(O)c2ccco2)c2ccccc21 (stereo unspecified) | inactive | -4.47 | –
O=C(Nc1ccc(Cl)cn1)c1cccc(S(=O)(=O)N2CCCCC2)c1 | inactive | 14.3 | –
C=CCSc1nc(=O)n2ccccc2n1 | inactive | – | –
NS(=O)(=O)c1cc2c(cc1Cl)NC(c1ccccc1OCC(=O)O)NS2(=O)=O (stereo unspecified) | inactive | -10.4 | –
COc1cc(NC(=O)c2ccc(Br)cc2)c(OC)cc1NC(=O)c1ccccc1 | 18.4 µM (active) | -19.9 | –
CCc1nnc(NC(=O)CCC(=O)NCc2ccc(C)cc2)s1 | inactive | – | –
CSc1c(CC(=O)NCCCO)n(Cc2ccccc2)c2ccccc12 | inactive | -1.72 | –

Compound | Potency | cell number change [%] | lipid storage change, negative = inhibition
CCC(C)c1ccc(S(=O)(=O)N2CCN3CCCC3C2)cc1 (stereo unspecified) | inactive | -6.32 | –
COc1cc(/C=C/C(=O)OCC(=O)N(C)C2CCS(=O)(=O)C2)ccc1OC(F)F (stereo unspecified) | inactive | 9.45 | –
CCOc1ccccc1N(CC(=O)OC)S(=O)(=O)c1ccccc1 | inactive | 1.61 | –
CC(C)C(=O)Nc1cc(=O)[nH]c2ncnn12 | 5.8 µM (active) | -10.1 | –
CCCc1c(C(=O)N/N=C(/C)c2ccncc2)nnn1-c1nonc1N | inactive | 8.62 | –
Cc1ccc(NC(=O)CSc2ccccc2NC(=O)c2ccccc2Cl)cc1Cl | inactive | 13.7 | –
CCCN1CCN(C(=O)C2CCN(c3ncnc4c3nc3n4CCCCC3)CC2)CC1 | inactive | -18.8 | –
Cc1onc(-c2ccccc2)c1C(N)=O | inactive | – | –
Cc1ccc(NS(=O)(=O)c2ccc3c(c2)NC(=O)CO3)c(C)c1 | inactive | -9.44 | –
CCC(=O)N1CCN(c2ccc(Cl)cc2NC(=O)c2ccc([N+](=O)[O-])o2)CC1 | 5.8 µM (active) | -10.1 | –
O=C1Nc2ncccc2OC1CCCl (stereo unspecified) | inactive | 11.9 | –
CCN(CCCNC(=O)C1CCN(S(=O)(=O)c2cnc[nH]2)CC1)c1ccccc1 | inactive | – | –
COc1ccc(CNC(=O)Cc2cccs2)cc1OC | inactive | 15.3 | –
Cc1ccc2ncnc(Nc3cccc([N+](=O)[O-])c3)c2c1 | 8.2 µM (active) | 12.6 | –
CN(Cc1c(C(=O)N/N=C/c2c(F)cccc2Cl)nnn1-c1nonc1N)c1ccccc1 | inactive | 8.36 | –
COC(=O)CCc1sc(Nc2ccccc2)nc1-c1ccc(OC)cc1 | inactive | -8.54 | –
CCCCn1c(N)c(N(CC)C(=O)C2CCCC2)c(=O)[nH]c1=O | inactive | 14.7 | –
Cc1cc(CN2CCC(N3CCC(C(=O)NC4CC4)CC3)CC2)cc(C)c1O | inactive | -10.6 | –
COc1ccc(NC(=O)CCCNC(=O)Cn2cnc3sc(C)c(C)c3c2=O)cc1OC | inactive | 19.7 | –
COc1cccc(NC(=O)C2CCC(CNC(=O)[C@@H]3Cc4ccccc4CN3)CC2)c1 (stereo partly specified) | inactive | 0.236 | –
O=C(Nc1ccc(Oc2ncnc3cc(Cl)ccc23)nc1)Nc1cccc(C(F)(F)F)c1 | inactive | -3.74 | –
COc1ccc(S(=O)(=O)N2CCCC(C(=O)N3CCCCCC3)C2)cc1 (stereo unspecified) | inactive | – | –
CC(C)OCCCNc1nc(-c2ccccc2)nc2ccccc12 | inactive | -18 | –

Compound | Potency | cell number change [%] | lipid storage change, negative = inhibition
COc1ccc(N(C(=O)CNC(=O)c2ccco2)C(C(=O)NCC2CCCO2)c2ccccc2)cc1OC (stereo unspecified) | inactive | 7.66 | –
CCN(CC)S(=O)(=O)c1ccc2oc(C(=O)NC3CC3)c(C)c2c1 | inactive | -10.9 | –
O=C1c2ccccc2C(=O)N1Cc1ccccn1 | inactive | -28 | –
COCCC(=O)N1CCC(Oc2ccc(C(=O)NCCc3cnn(C)c3)cc2)CC1 | inactive | 8.02 | –
Cc1ccc(S(=O)(=O)Nc2ccc3c(c2)nc(CCN2CCN(c4ccccn4)CC2)n3C)cc1 | 16.4 µM (active) | 24.4 | –
CCOc1ccc(C(C(=O)NCC2CCCO2)N(Cc2cccnc2)C(=O)c2snc(C(N)=O)c2N)cc1 (stereo unspecified) | inactive | -2.82 | –
O=C(CSc1ncccn1)Nc1ccccc1 | inactive | 17.6 | –
Cc1ccnc(NC(=O)c2ccc(Cl)s2)c1 | inactive | – | –
CCN(C(=O)c1ccc(NC(C)=O)cc1)c1ccccc1 | inactive | -17 | –
CN(C(=O)c1cccc(NC(=O)c2ccco2)c1)c1ccccc1 | inactive | 8.03 | –
CCCCOc1cccc(C(=O)O)c1 | inactive | -9.86 | –
CNC(=O)CN(C)S(=O)(=O)c1ccc(F)cc1 | 20.6 µM (active) | – | –
COc1cc(CNC2CCCCCCC2)cc(Cl)c1OCC(N)=O | inactive | 6.3 | –
CC(C)n1c(SCC(=O)N2CCCCC2)nc2c1c(=O)n(C)c(=O)n2C | 0.116 µM (active) | -23 | –
CC(=O)CC(=O)Nc1cccc2c1CCCC2 | 0.58 µM (active) | 2.07 | –
COc1ccc(NS(=O)(=O)c2cccc(C(=O)N/N=C(\C)c3ccc(-n4ccnc4)cc3)c2)cc1 | inactive | 11.3 | –
COC(=O)NNC(=O)c1ccccc1C | 25.9 µM (active) | -4.05 | –
CCCn1nc(C(=O)N2CCN(S(=O)(=O)c3ccc(C)c(C)c3)CC2)c2ccccc2c1=O | 11.6 µM (active) | 29.1 | –
O=C(CN1C(=O)NC2(CCCC2)C1=O)N1CCN(Cc2ccccc2)CC1 | inactive | 0.232 | –
O=S(=O)(NCc1cccnc1)c1ccc(Br)c2ccccc12 | inactive | 10.4 | –
COC(=O)CNC(=O)C(NC(=O)c1ccc(Cl)cc1)C(C)C (stereo unspecified) | 25.9 µM (active) | 12.5 | –
S=C(NCC1CCCO1)Nc1ccccc1 (stereo unspecified) | inactive | -0.626 | –
CCC(=O)c1ccc(OCC(=O)NNC(=O)c2cc(C)oc2C)cc1 | – | -5.72 | -5.26% [at 0.0737 µM] (inactive)

Compound | Potency | cell number change [%] | lipid storage change, negative = inhibition
CCCCn1c(=O)nc2n(-c3ccc(Cl)cc3)c3ccccc3cc-2c1=O | inactive | – | –
CCNC(=S)NCc1ccc2[nH]c(C)cc2c1 | inactive | 15.9 | –
O=C1/C(=C/c2ccccc2F)SC(=S)N1CC(=O)N1CCCCC1c1cccnc1 (stereo unspecified) | 7.31 µM (active) | -0.951 | –
O=c1ccc(-c2ccc(S(=O)(=O)N3CCN(c4cccc(Cl)c4)CC3)o2)n[nH]1 | inactive | 7.08 | –
Clc1ccc(CN2CCCCCC2)cc1 | inactive | 7.51 | –
CCOC(=O)C1=C(C)N=c2s/c(=C\c3ccc(OCC(=O)O)cc3)c(=O)n2C1c1ccccc1 (stereo unspecified) | inactive | – | –
O=C1C2C3C=CC(C3)C2C(=O)N1c1cccc2ccccc12 (stereo unspecified) | inactive | – | –
CCOc1cccc2cc(C(=O)N3CC(C)OC(C)C3)c(=O)oc12 (stereo unspecified) | inactive | -8.03 | –
OC(CNCc1cccnc1)COc1ccc2ccccc2c1 (stereo unspecified) | inactive | -3.7 | –
CC(C)C(=O)Nc1ccccc1-c1nc2ccccc2[nH]c1=O | inactive | -27.6 | –
COc1ccc(CNC(=O)CN2c3ccccc3S(=O)(=O)c3ccccc32)cc1 | inactive | – | –
Cc1nc(NC2=NCN(CCCN3CCOCC3)CN2)nc2c(C)cccc12 | inactive | – | –
COc1ccc(/C=N/Nc2cc(C)nc(N3CCOCC3)n2)c(OC)c1 | inactive | -6.43 | –
O=C(O)CSc1cccc2cccnc12 | – | 8.53 | 8.73% [at 9.22 µM] (inactive)
CC(=O)NCC1CCCN(C(=O)c2oc3c(F)cccc3c2C)C1 (stereo unspecified) | inactive | -13.1 | –
COc1ccccc1C1NC(=O)NC(C)=C1C(=O)OC1CCCCC1 (stereo unspecified) | inactive | -18.5 | –
CC(C)N1CCc2c(sc(NC(=O)c3ccc(S(=O)(=O)N(C)CC4CCCO4)cc3)c2C(N)=O)C1 (stereo unspecified) | 7.31 µM (active) | -19.4 | –
O=C(NC(Nc1nc2ccc([N+](=O)[O-])cc2s1)(C(F)(F)F)C(F)(F)F)c1ccccc1Cl | 5.8 µM (active) | -26.5 | –
COc1ccc(N2CCCC2)c(NC(=O)c2ccc(Br)o2)c1 | inactive | 13.9 | –
Cc1ccc(/C=N/NC(=O)c2nnn(-c3nonc3N)c2-c2ccccc2)o1 | inactive | 4.2 | –
CCn1c(SC)nc2cc(S(=O)(=O)N3CCCCC3)ccc21 | inactive | -3.03 | –
CSc1cccc(NC(=O)CCCn2c(=O)c3cccn3c3cccnc32)c1 | 18.4 µM (active) | -18.8 | –
Cc1cc(C)n2c(SCc3c(C)noc3C)nnc2n1 | inactive | 2.46 | –

— PubChem BioAssay AID2685 (National Center for Advancing Translational Sciences (NCATS), 2010)
